Compound activity deposited in PubChem by several laboratories.
An excerpt weighted towards active compounds, which were near 2.2% of everything screened.
APP transl inh: inhibitors of APP translation via 5'UTR reporter, primary screen, APP 5'UTR luciferase, SH-SY5Y cells; SH-SY5Y APP 5'UTR-luciferase reporter, luminescence; inhibition, % at 2 µM; 0.82% of 190,000 active; AID 1285, 2008;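 active = inhibition above a set limit, derived from the sample mean plus 3 SD, cut at about 45% in these data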
aSyn 5UTR inh: MLPCN primary screen, SNCA 5' untranslated region. 0.82% of 300,000 active. AID 1813, 2009. alpha-synuclein 5'UTR reporter, inhibitor activity. inhibition, % (tested at 7.5 µM); in the data active = inhibition above about 60%;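 note: H4 neuroglioblastoma cells stably carrying SNCA 5'UTR luciferase fusion; 0% = DMSO wells and 100% = positive control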
Ba/F3 V617F tox: reduced viability of JAK2V617F-dependent Ba/F3 cells, primary screen, JAK2V617F inhibitor project, cell-based, Ba/F3 EpoR-JAK2V617F, luminescence; ATP luminescence; inhibition, % at 5.6 µM; 1.1% of 220,000 active; AID 1446, 2008;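 active = inhibition above the campaign mean plus 3 SD over all tested compounds, cut at about 24% in these data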;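 note: cytokine-independent growth of Ba/F3 cells driven by EpoR plus mutant JAK2; 0% = DMSO-treated cells and 100% = JAK inhibitor I control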
KLF5 inhibitor: KLF5 expression inhibitors, primary screen, DLD-1 cells, luminescence | DLD-1 KLF5 promoter-luciferase reporter | inhibition, % at 5 µM | 0.23% of 290,000 active | AID 1700, 2009;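 active = inhibition above a per-plate limit of that plate's mean compound inhibition plus 3 SD, cut at about 60% in these data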;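 note: 0% = DMSO wells and 100% = LY294002 at 200 µM; higher means less KLF5 promoter-driven luciferase light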
BaF3 tox: parental Ba/F3 cell viability inhibition, counter-screen for JAK2V617F inhibitor project, murine pro-B, CellTiter-Glo luminescence; 1.1% of 220,000 active; CellTiter-Glo ATP luminescence; inhibition, % at 5.6 µM;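 active = inhibition above a per-campaign cutoff, the mean inhibition of all tested compounds plus 3 SD, cut at about 27% in these data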;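 note: 0% = DMSO wells and 100% = JAK Inhibitor I control wells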
IEC-6 tox-1: cytotoxicity in IEC-6 intestinal epithelial cells, primary screen, cytotoxicity control for KLF5 inhibitor project, cell-based, luminescence; IEC-6 cytotoxicity, luminescence viability; inhibition, % at 5 µM; 0.78% of 290,000 active; AID 1825, 2009;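 note: 0% = plate median of test compound wells and 100% = cytotoxic reference compound wells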
KLF5 confirm: KLF5 expression inhibitors, confirmation, DLD-1 cells, luminescence; shares compounds with KLF5 inhibitor; DLD-1 KLF5 promoter firefly luciferase reporter; inhibition, % at 4 µM; 79% of 610 active; AID 1834, 2009;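 active = inhibition above a set limit taken from the earlier primary screen, cut at about 63% in these data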;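 note: 0% = DMSO wells and 100% = LY294002 at 200 µM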
IEC-6 tox-2: cytotoxicity in rat IEC-6 cells, cytotoxicity control for KLF5 inhibitor project, cell-based, luminescence, triplicate; shares compounds with KLF5 inhibitor; IEC-6 rat intestinal cells, viability luminescence; inhibition, % at 4 µM; 56% of 610 active; AID 1905, 2009; in the data active = inhibition above about 23%;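 note: cells exposed to compounds for 48 hours before viability read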
IEC-6 tox confirm: cytotoxic compounds in IEC-6 epithelial cells, confirmation, cytotoxicity control, cell-based, luminescence | IEC-6 rat intestinal epithelial viability | shares compounds with IEC-6 tox-1 | 63% of 1,900 active | inhibition, % at 5 µM;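 note: 0% = vehicle and 100% = reference cytotoxic drug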
Numbers without * were called inactive. Cut-off read from the data, not from the text of the source, unless noted: active = inhibition above about 22%; inactive = the rest.

For COCC1CCCCN1C(=O)c1cc(COc2ccc3ncccc3c2)on1 (stereo not given) the results were aSyn 5UTR inh -24.2, KLF5 inhibitor -18.1 and IEC-6 tox-1 14.2.
`O=C(Nc1cccc(Cl)c1)Nc1cccc(C(=O)O)c1` gave aSyn 5UTR inh 54.6, Ba/F3 V617F tox -0.2, KLF5 inhibitor 6.0, BaF3 tox -1.7 and IEC-6 tox-1 -6.3.
For O=C(NNc1ncc(C(F)(F)F)cc1Cl)c1c(Cl)cccc1Cl the results were APP transl inh 15.0, aSyn 5UTR inh -11.8, Ba/F3 V617F tox 83.1*, KLF5 inhibitor 71.3*, BaF3 tox 83.4*, IEC-6 tox-1 46.1*, KLF5 confirm 43.6, IEC-6 tox-2 14.3 and IEC-6 tox confirm 31.6*.
`Cc1ccc(C(=O)NC2CCN(S(=O)(=O)c3ccccc3)CC2)cc1` gave APP transl inh -10.8, aSyn 5UTR inh 32.1, Ba/F3 V617F tox -3.2, KLF5 inhibitor -4.0, BaF3 tox 4.0 and IEC-6 tox-1 -6.7.
Screening CC(C)CNC(=O)NC(=O)COc1ncnc2sccc12 returned APP transl inh -2.6, aSyn 5UTR inh 14.6, Ba/F3 V617F tox -3.2, KLF5 inhibitor -25.6, BaF3 tox 0.2 and IEC-6 tox-1 -2.2.
Screening Clc1ccc(-c2nc3cc(CN4CCCCC4)ccc3o2)cc1 returned aSyn 5UTR inh -206.0, KLF5 inhibitor -136.8 and IEC-6 tox-1 3.3.
For O=C(N/N=C(\c1ccccc1)c1cccnc1)c1cccc(F)c1 the results were aSyn 5UTR inh 80.4*, KLF5 inhibitor 67.7*, IEC-6 tox-1 99.7*, KLF5 confirm 84.4*, IEC-6 tox-2 75.2* and IEC-6 tox confirm 79.5*.
Screening Nc1ccc(C(=O)n2c3ccccc3c3ccccc32)cc1 returned APP transl inh 94.3*, aSyn 5UTR inh 116.7*, Ba/F3 V617F tox 68.1*, KLF5 inhibitor 78.8*, BaF3 tox 73.1*, IEC-6 tox-1 82.8*, KLF5 confirm 85.4*, IEC-6 tox-2 59.9* and IEC-6 tox confirm 57.9*.
Screening COc1cc(/C=C/c2ccc3cccc(O)c3n2)cc(Br)c1OC returned aSyn 5UTR inh -81.1, KLF5 inhibitor -62.8 and IEC-6 tox-1 -0.9.
Cc1n[nH]c(=O)c2c(NC(=O)CSc3nn(-c4ccccc4)c(=S)s3)oc(C)c12 was read as aSyn 5UTR inh 9.2.
O=C(N/N=C/c1cc(Br)cc(Br)c1O)c1ccncc1 was read as APP transl inh 25.9, aSyn 5UTR inh 36.3, Ba/F3 V617F tox 4.1, KLF5 inhibitor 77.5*, BaF3 tox -5.1, IEC-6 tox-1 24.0*, KLF5 confirm 87.9*, IEC-6 tox-2 40.1* and IEC-6 tox confirm 13.9.
Screening COc1cccc(NC(=O)CCC2CCN(C(=O)c3ccc(C(C)=O)s3)CC2)c1 returned aSyn 5UTR inh -10.0, KLF5 inhibitor -31.4 and IEC-6 tox-1 -1.9.
`O=C(Nc1ccc(S(=O)(=O)N2CCOCC2)cc1)c1ccc([N+](=O)[O-])o1` gave aSyn 5UTR inh -119.6, Ba/F3 V617F tox 68.2*, KLF5 inhibitor 99.2*, BaF3 tox 66.4*, IEC-6 tox-1 66.9*, KLF5 confirm 5.5, IEC-6 tox-2 8.0 and IEC-6 tox confirm 11.5.
Screening COc1ccc(NS(=O)(=O)c2cc(C)ccc2NC(=O)c2cc(C)oc2C)cc1 returned APP transl inh 95.2*, aSyn 5UTR inh 103.5*, Ba/F3 V617F tox 75.1*, KLF5 inhibitor 62.5*, BaF3 tox 78.7*, IEC-6 tox-1 81.8*, KLF5 confirm 81.0*, IEC-6 tox-2 62.1* and IEC-6 tox confirm 62.2*.
Screening CCCCCC(=O)N[C@@H](c1ccccc1)[C@@H](O)C(=O)O[C@H]1C[C@@]2(O)[C@@H](OC(=O)c3ccccc3)C3[C@](C)(C(=O)[C@H](OC(C)=O)C(=C1C)C2(C)C)[C@@H](O)C[C@H]1OC[C@@]31OC(C)=O (stereo not given in full) returned aSyn 5UTR inh 87.2*, KLF5 inhibitor 66.1*, IEC-6 tox-1 95.8*, KLF5 confirm 83.6*, IEC-6 tox-2 87.9* and IEC-6 tox confirm 85.8*.
N#Cc1c(NC(=O)CSc2nc(N)cc(=O)[nH]2)sc2c1CCCCCC2 was read as APP transl inh 0.8, aSyn 5UTR inh 14.5, Ba/F3 V617F tox -0.3, KLF5 inhibitor -14.9, BaF3 tox 5.3 and IEC-6 tox-1 3.6.
Screening COc1ccc(-c2nn(-c3ccccc3)cc2/C=N/NC(N)=S)cc1OC returned APP transl inh 95.1*, aSyn 5UTR inh 90.2*, Ba/F3 V617F tox 82.1*, KLF5 inhibitor 69.5*, BaF3 tox 82.5*, IEC-6 tox-1 72.0*, KLF5 confirm 71.1*, IEC-6 tox-2 59.4* and IEC-6 tox confirm 61.7*.
For O=C(N/N=C/c1cc(Cl)ccc1O)c1cccnc1 the results were aSyn 5UTR inh -10.1, KLF5 inhibitor 78.9*, IEC-6 tox-1 60.2*, KLF5 confirm 89.1*, IEC-6 tox-2 16.3 and IEC-6 tox confirm 29.1*.
For CC1CN(C(=O)c2ccc(OC3CCN(Cc4ccccn4)CC3)cc2)CCN1C (stereo not given) the results were aSyn 5UTR inh -7.7, KLF5 inhibitor -18.0 and IEC-6 tox-1 -2.7.
Screening COc1cccc(N2CCN(C(=O)c3ccc(CS(=O)c4ccc(C)cc4)o3)CC2)c1 (stereo not given) returned aSyn 5UTR inh 96.6*, KLF5 inhibitor 73.7*, IEC-6 tox-1 84.6*, KLF5 confirm 92.5*, IEC-6 tox-2 85.1* and IEC-6 tox confirm 59.2*.
For CCOC(=O)C1(C)NC(c2ccco2)C2C(=O)N(c3ccc(C)cc3)C(=O)C21 (stereo not given) the results were APP transl inh -8.3, aSyn 5UTR inh -2.9, Ba/F3 V617F tox -0.6, KLF5 inhibitor -13.9, BaF3 tox 2.2 and IEC-6 tox-1 -5.2.
Screening CCN(CC)c1ccc(NC(=O)c2cc(OC)cc(OC)c2)c(C)c1 returned APP transl inh 92.4*, aSyn 5UTR inh -22.6, Ba/F3 V617F tox 78.5*, KLF5 inhibitor 75.2*, BaF3 tox 78.0*, IEC-6 tox-1 77.7*, KLF5 confirm 79.2*, IEC-6 tox-2 59.6* and IEC-6 tox confirm 60.4*.
